# From PubChem
# PI5P4K alpha inh = PI5P4K alpha (human) kinase inhibition. PI5P4Kalpha enzyme, ADP-Glo luminescence, 60 min; stronger effect = lower value. 1.2% of 330,000 active. max response, %; active = max response of -50% or lower; inconclusive = between -30% and -50%; inactive = -30% or higher; also: value at the top dose of about 77 µM; % is scaled to controls: 0 for no effect and ±100 for the full control effect
#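 ADP-Glo luminescence end-point after a 60 min room-temperature kinase reaction. PI5P4Kalpha and substrate in HEPES pH 7.4 buffer with EGTA, 0.1% CHAPS and 5% DMSO; ATP at 5 microM final.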
# BAZ2B block = inhibitors of human BAZ2B bromodomain; AlphaScreen BAZ2B-H3K14Ac peptide displacement; Potency, µM (doses to about 114 µM), for inactives: top-dose activity change, negative = inhibition, most hits filed as inhibitors; 4.4% of 360,000 active; also: potency is read from the fitted curve at half-maximal effect; % is scaled to controls: 0 for no effect and ±100 for the full control effect; nearly all actives have a fitted effect of over 60% in size
# Target sequence (Q9UIF8 whole entry, looked up): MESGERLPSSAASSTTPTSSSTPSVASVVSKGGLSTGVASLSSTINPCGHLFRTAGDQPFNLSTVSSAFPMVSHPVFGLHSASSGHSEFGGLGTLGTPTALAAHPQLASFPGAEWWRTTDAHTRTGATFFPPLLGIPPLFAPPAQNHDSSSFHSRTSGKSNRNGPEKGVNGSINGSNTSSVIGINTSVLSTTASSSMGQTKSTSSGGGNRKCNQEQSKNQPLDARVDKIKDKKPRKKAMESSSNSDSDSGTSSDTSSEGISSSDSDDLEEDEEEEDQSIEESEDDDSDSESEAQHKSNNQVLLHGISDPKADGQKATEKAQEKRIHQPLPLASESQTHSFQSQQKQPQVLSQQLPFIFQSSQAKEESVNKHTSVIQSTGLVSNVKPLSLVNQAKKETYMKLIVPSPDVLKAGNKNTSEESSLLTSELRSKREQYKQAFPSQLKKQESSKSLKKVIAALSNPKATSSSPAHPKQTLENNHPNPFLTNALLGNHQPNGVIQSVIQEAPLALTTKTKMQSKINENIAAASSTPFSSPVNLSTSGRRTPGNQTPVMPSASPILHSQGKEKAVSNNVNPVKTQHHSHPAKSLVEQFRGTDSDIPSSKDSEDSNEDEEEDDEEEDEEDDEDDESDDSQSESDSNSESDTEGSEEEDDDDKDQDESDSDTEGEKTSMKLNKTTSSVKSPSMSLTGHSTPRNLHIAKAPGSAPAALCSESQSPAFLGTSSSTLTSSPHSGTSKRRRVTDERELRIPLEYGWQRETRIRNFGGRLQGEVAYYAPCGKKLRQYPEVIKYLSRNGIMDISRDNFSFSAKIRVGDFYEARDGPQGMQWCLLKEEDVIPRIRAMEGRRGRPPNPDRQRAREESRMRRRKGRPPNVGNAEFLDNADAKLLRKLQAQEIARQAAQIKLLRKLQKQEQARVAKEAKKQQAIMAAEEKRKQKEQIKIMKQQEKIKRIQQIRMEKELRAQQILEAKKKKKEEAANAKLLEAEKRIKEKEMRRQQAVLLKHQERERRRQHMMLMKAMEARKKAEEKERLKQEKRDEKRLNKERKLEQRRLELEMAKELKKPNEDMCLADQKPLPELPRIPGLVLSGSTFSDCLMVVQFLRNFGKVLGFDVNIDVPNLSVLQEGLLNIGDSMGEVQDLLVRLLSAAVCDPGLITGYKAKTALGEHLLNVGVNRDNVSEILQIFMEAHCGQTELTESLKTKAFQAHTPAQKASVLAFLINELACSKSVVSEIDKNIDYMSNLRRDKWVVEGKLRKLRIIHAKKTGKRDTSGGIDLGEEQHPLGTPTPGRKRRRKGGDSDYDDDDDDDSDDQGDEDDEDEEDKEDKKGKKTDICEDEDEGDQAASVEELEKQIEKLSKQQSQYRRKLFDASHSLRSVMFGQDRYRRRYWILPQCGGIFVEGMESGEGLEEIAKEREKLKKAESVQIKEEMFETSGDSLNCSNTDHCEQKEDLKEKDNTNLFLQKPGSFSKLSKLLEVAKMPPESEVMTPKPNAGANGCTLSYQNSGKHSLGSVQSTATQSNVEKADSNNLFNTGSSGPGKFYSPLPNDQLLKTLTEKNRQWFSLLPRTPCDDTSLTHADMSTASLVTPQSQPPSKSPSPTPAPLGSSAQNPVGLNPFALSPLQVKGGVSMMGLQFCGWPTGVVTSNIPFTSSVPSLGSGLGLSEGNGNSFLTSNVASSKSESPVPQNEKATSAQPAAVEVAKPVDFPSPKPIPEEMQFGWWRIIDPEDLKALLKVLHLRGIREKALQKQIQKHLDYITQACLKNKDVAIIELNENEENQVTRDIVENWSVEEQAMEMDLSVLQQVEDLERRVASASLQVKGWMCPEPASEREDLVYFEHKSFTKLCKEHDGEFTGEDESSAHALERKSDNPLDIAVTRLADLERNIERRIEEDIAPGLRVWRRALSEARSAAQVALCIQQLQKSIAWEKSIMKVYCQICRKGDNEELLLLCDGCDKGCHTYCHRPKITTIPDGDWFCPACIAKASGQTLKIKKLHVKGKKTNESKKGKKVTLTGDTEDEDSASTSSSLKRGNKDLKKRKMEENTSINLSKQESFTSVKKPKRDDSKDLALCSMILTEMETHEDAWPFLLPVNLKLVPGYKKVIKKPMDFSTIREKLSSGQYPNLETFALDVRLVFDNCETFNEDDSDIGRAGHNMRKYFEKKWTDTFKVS
#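 Multi-concentration screen (max 110 uM) measuring displacement of acetylated histone H3 peptide from BAZ2B by AlphaScreen, using 50 nM protein, 50 nM peptide and 10 ug/mL streptavidin donor plus Ni-chelate acceptor beads.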
# PLK1 PBD inh = inhibitors of human PLK1 polo-box domain binding; Plk1 PBD binding of FITC phosphopeptide, fluorescence polarization; Potency, µM, without a hit: max response, negative = inhibition, hits mostly inhibitors; 2.8% of 360,000 active; P53350; also: potency is read from the fitted curve at half-maximal effect; series mostly up to about 57 µM; % is scaled to controls: 0 for no effect and ±100 for the full control effect; nearly all actives have a fitted effect of over 65% in size
# JMJD2A Tudor = inhibitors of human JMJD2A Tudor domain | O75164 | AlphaScreen JMJD2A-Tudor / H3K4me3 peptide binding | Potency, µM (doses to about 114 µM), inactives show at the highest dose activity change, negative = inhibition, actives largely listed as inhibitors | 4.4% of 390,000 active | AID 504339; also: potency is read from the fitted curve at half-maximal effect; % is scaled to controls: 0 for no effect and ±100 for the full control effect; nearly all actives have a fitted effect of over 50% in size
# G9a block = inhibitors of human histone lysine methyltransferase G9a; 8.8% of 350,000 active; AID 504332; G9a H3K9 monomethylation, AlphaScreen, 2 h; Potency, µM (titrated, usually from 102 µM), for inactives: at the top dose activity, negative = inhibition, actives largely listed as inhibitors; Q96KQ7; also: potency is read from the fitted curve at half-maximal effect; % is scaled to controls: 0 for no effect and ±100 for the full control effect; nearly all actives have a fitted effect of over 75% in size
#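 G9a (20 nM) was preincubated 15 min with compound, then reacted 2 h at room temperature with 500 nM biotin-H3K9 peptide and 20 µM SAM. Monomethyl-H3K9 detected by AlphaScreen using anti-H3K9me1 antibody.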
# HP1b chromo inh = HP1-beta chromodomain-methylated histone interaction inhibition; AlphaScreen HP1-beta / biotin-H3K9me3 peptide binding; P83916; Potency, µM (series often up to 114 µM), for inactives: at the highest dose activity change, negative = inhibition, most hits filed as inhibitors; 0.56% of 390,000 active; also: potency is read from the fitted curve at half-maximal effect; nearly all actives have a fitted effect of over 70% in size
#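 HP1-beta protein (50 nM final) preincubated 30 min at room temperature with biotinylated H3(1-18)K9me3 peptide (50 nM) in PBS pH 7.4, 0.01% Tween-20, then compound added for 30 min. AlphaScreen streptavidin donor/nickel chelate acceptor beads (10 ug/mL final), 30 min dark, luminescence read.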
# An asterisk follows results filed as active; ? = inconclusive; / = no result given; [ ] = remark or other dose. Only some compounds are listed: those with a hit (about 12% of all), similar ones and a draw of the others. Unless noted, calls follow the shape of the dose curve; as a rule, active = well fitted curve in the direction sought with a large enough effect; inconclusive = small, poorly fitted or top-dose-only effect, or another doubt; inactive = no such curve, though single readings can be large; an effect the other way counts as inactive or inconclusive.
SMILES,PI5P4K alpha inh,BAZ2B block,PLK1 PBD inh,JMJD2A Tudor,G9a block,HP1b chromo inh
O=C(Cn1c(C(=O)OCCO)cc2ccccc21)c1ccccc1,5,6%,-4%,-6%,-8%[0.501 µM],34%
Cc1cccn2c(=O)c(/C=C(\C#N)C(N)=O)c(N3CCN(c4cccc(Cl)c4)CC3)nc12,-1,-34%,-11%,?,22µM*,-11%
O=C1Nc2ccc(Br)cc2/C1=C/C(=O)c1ccc2c(c1)OCO2,?,?,?,?,10µM*,-13%
CC1CCc2sc(C(=O)NN=C3CCCC3)cc2C1 (stereo not drawn),1,/,-11%,/,/,/
CC(C)(C)C1CCc2c(sc(NC(=O)c3noc4c3CCCC4)c2C#N)C1 (stereo not drawn),/,-1%,/,-2%,7.1µM*,-5%
Cc1c(Cn2ccnc2)c2ccccc2n1CCC(=O)O,/,/,/,/,1%[12.7 µM],/
Cc1cc(C(=O)CSc2nnc(-c3cccs3)n2Cc2ccccc2)c(C)n1C,0,/,-2%,?,?,-22%
CS(=O)(=O)c1cc([N+](=O)[O-])c(Sc2nc3ccccc3[nH]2)c([N+](=O)[O-])c1,/,-29%,1.5µM*,?,?,?
CCOC(=O)C1CCCN(Cc2ccc(OCc3ccccc3)cc2)C1 (stereo not drawn),1,38%,-24%,?,/,?
COc1ccc(O)c(C2(O)C(=O)c3ccccc3C2=O)c1,0,-3%,2%,10%,4%,26%
COc1ccc(C)cc1N=Nc1ccc(O)c2ncccc12,-17,18µM*,2%,8.9µM*,10µM*,7.9µM*
O=C(Nc1ncccc1O)c1ccc(OCC2CCCO2)cc1 (stereo not drawn),-15,79µM*,-9%,-24%,-8%,39%
CS(=O)(=O)c1ccc(-c2sc3ccccc3c2C(=O)N2CCN(c3ccc(F)cc3)CC2)cc1,?,/,-11%,-23%,/,50%
COc1ccc(N(CC(=O)NN=C2CCCC2)S(=O)(=O)c2ccccc2)cc1,/,-12%,-2%,-26%,32%[12.7 µM],17%
N#Cc1nc(NC2CCCC2)c2ncn(-c3cc(F)cc(F)c3)c2n1,/,/,/,8%,/,/
COc1ccc(-c2cc3ccccc3[nH]2)cc1,1,-21%,-8%,7.1µM*,/,?
CCCc1sc(N/N=C/c2ccccn2)nc1-c1ccc(Br)cc1,/,-33%,-3%,50µM*,-5%[59 µM],6%
CC(C)c1cccc(-c2csc(C(C)(O)c3ccc(F)c(F)c3)n2)c1 (stereo not drawn),25,/,-3%,/,/,/
COC1=C(c2ccccc2)C(=O)c2ccccc2C1=O,3,45µM*,?,?,20µM*,?
O=C(CCS(=O)(=O)c1ccccc1)N(CCCN1CCOCC1)c1nc2ccc(F)cc2s1,-3,3%,?,-18%,22µM*,37%
Cc1c(C)c(C)c(S(=O)(=O)NCCC(=O)N2CCN(Cc3ccc(C#N)cc3)CC2)c(C)c1C,4,-7%,-4%,-14%,12%[2.33 µM],17%
Cc1cc(CNC(=O)[C@H](C)[C@@H]2C[C@@]2(C)[C@@H](NC(=O)OCc2ccccc2)c2ccccc2)nn1C,2,-10%,-16%,-21%,56µM*,25%
CCC(OCC(O)CN1CCCCC1)c1ccccc1 (stereo not drawn),-4,-22%,0%,3%,9%,83%
CC1=C(C(=O)OCc2ccccc2)C(c2cccc3ccccc23)NC(=O)N1CCCC(=O)O (stereo not drawn),-86*,-2%,-1%,-25%,3%[2.33 µM],19%
Cc1ccc(Cn2c(CN3CCN(C(=O)c4ccco4)CC3)nc3c2c(=O)n(C)c(=O)n3C)cc1,/,-10%,-5%,-7%,50µM*,27%
SMILES,PI5P4K alpha inh,BAZ2B block,PLK1 PBD inh,JMJD2A Tudor,G9a block,HP1b chromo inh
CNCCc1cnc(CCC(c2ccccc2)c2ccccc2)[nH]1,/,/,/,/,10µM*,/
CSCCC(NC(=O)C1CCCCC1)C(=O)Nc1ccc(F)c(Cl)c1 (stereo not drawn),/,-3%,/,-16%,-28%[59 µM],18%
O=c1cc(O)nc(SC23CC4CC(CC(C4)C2)C3)[nH]1,/,-35%,-19%,-35%,45µM*,16%
CN1/C(=C\C(=O)c2cccs2)C(C)(C)c2ccccc21,-4,157%,6%,10%,247%[59 µM],51%
Cc1ccc(S(=O)(=O)c2nc(C)oc2N2CCOCC2)cc1,-12,-19%,21µM*,?,/,?
COc1ccc(CC(=O)Nc2ccc(S(=O)(=O)Nc3nccs3)cc2)cc1,-27,-26%,-21%,?,-79%,-8%
CC[n+]1c(S(=O)(=O)[O-])ccc2ccc(C)cc21,-3,1%,?,-6%,-12%[59 µM],39%
CCSc1cc(N2CCCC2)nc(-c2ccc(Cl)cc2)n1,7,8%,-5%,17%,-10%[0.501 µM],199%
O=C(NCCCn1ccnc1)C(=O)Nc1ccccc1,4,-27%,30µM*,79µM*,-8%,?
CC(=O)NCCc1ccc(O)c(O)c1,/,/,/,/,2µM*,/
COc1ccc(C(NC(=O)C2CCN(C/C=C/c3ccc(OC(C)=O)c(OC)c3)CC2)c2ccccn2)cc1 (stereo not drawn),1,/,-2%,/,/,/
Cc1nn(C)c(NC(=O)c2ccc(Cl)cc2)c1Cl,0,-11%,0%,5%,-2%,35%
COCCCN1C(=O)C2C(C(=O)Nc3cc(C)cc(C)c3)C3C=CC2(O3)C1C(=O)NC1CCCCC1 (stereo not drawn),-10,-3%,-17%,-25%,89µM*,-1%
c1ccc(NNC2=NCCCCC2)cc1,0,0%,?,-6%,2.5µM*,36%
CC(C)Nc1nc(NC(C)C)nc(OCCOC(=O)c2ccccc2)n1,2,-2%,-7%,-2%,1%,41%
Cc1ccc(NC(=O)CC(N)=S)cc1,-11,-1%,3%,8.9µM*,/,14%
COc1ccc(S(=O)(=O)N2CCN(C(=O)CN3C(=O)NC4(CCCC4)C3=O)CC2)cc1,0,-14%,1%,0%,/,23%
Cc1cc(C)c(C(=O)c2cccs2)c(C)c1,0,/,0%,33%,/,107%
COc1ccc(OC)c(/C(O)=C/C(=O)C(=O)Nc2cc(C)ccc2OC)c1,5,?,-6%,-19%[57.1 µM],-16%,28%
CCc1ccc(C2CC(=O)Nc3cc4c(cc32)OCO4)cc1 (stereo not drawn),/,-12%,/,-22%,?,5%
